Laboratory results as given in PubChem BioAssay AID504334 (NMMLSC, 2011).
Where “and” joins values, the source holds several entries; their conditions need not be identical. Equal entries are not always repeated.

Assay: AGP1-GFP expression modulators, hit retest, confirmation, cell-based, flow cytometry, S. cerevisiae, cherry pick set 3 (AID 504334);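 note: median GFP fluorescence per well by flow cytometry over the all cells gate; ratio of sample to mean DMSO control signal so DMSO = 100% not 0%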
Settings: S. cerevisiae AGP1-GFP strain, 3 h, at 10 µM, hits give high values;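 active = response relative to DMSO over 150%; inconclusive = yeast strain with under 70 recorded events; inactive = the rest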

Percent response vs DMSO, inactive:
CCOC(=O)CS(=O)(=O)c1nc(-c2ccccc2)cc(C(F)(F)F)n1 122%, C/C(=C\C(=O)c1ccc(Cl)cc1)Nc1ccc(Br)cc1 99.8%, CC(=O)C(CC(=O)N1CCCC1)C(=O)Nc1ccc(Cl)cc1 (centres undefined) 100%, COc1ccccc1-c1cc(C(F)(F)F)nc(S(=O)(=O)CCCC(=O)O)n1 110%, CC(=O)C(Cl)C(=O)Nc1ccccc1 (centres undefined) 105%, Cc1ccc2c(C)ccc(O)c2n1 102%, CNc1nc(C)c([N+](=O)[O-])c(Nc2ccc(OC)cc2)n1 99.4%, CSc1ccccc1OCc1cc(C(=O)N2CCN(C)C(c3ccccc3)C2)no1 (centres undefined) 101%, O=C(/C=C/Nc1cccc(O)c1)c1ccccc1 102%, Nc1cc(C(=O)O)c(N)c2c1C(=O)c1ccccc1C2=O 102%, Cc1cc(C)c2ccc(C(=O)O)nc2c1O 97.4%, O=C(N/N=C/c1ccccc1F)c1cccc2ccccc12 101%, O=C(Nc1ccccc1)O/N=C1/CCCc2occc21 94.4%, COc1cc(OC)cc(C(=O)Nc2ccc(-c3nc4ccccc4o3)cc2)c1 99.1%, Cc1cccc(Nc2cc(=O)[nH]c(=O)[nH]2)c1 96.8%, COc1ccccc1Nc1nc(NCCO)nc(N)c1[N+](=O)[O-] 99.1%, COc1ccc(Nc2nc(NN)nc(C)c2[N+](=O)[O-])cc1 94.1%, CC1=CN2C(=N)/C(=C/c3ccco3)C(=O)N=C2S1 97.1%, COc1ccc(OC)c(N/C(C)=C/C(=O)c2ccccc2)c1 99.8%, COc1ccc(-c2cc(C(F)(F)F)nc(S(C)(=O)=O)n2)cc1OC 106% and 113%, N#Cc1c(N)nc(N)nc1Nc1ccc(Br)cc1 98.4%, CC(=O)NCCOc1cccc2cccnc12 101%, COc1ccc(OC)c(Nc2nc(NCCC(C)C)nc(N)c2[N+](=O)[O-])c1 98.4%, CC(=O)Nc1ccc(-c2nc3ccccc3o2)cc1 96.8%, Cc1ccc2nc(-c3ccc(NC(=O)c4cccnc4)cc3)oc2c1 93.8%, O=C(Nc1nc(-c2ccccn2)cs1)c1ccccc1-n1cnnn1 100%, O=C(O)c1ccccc1-c1ccccc1C(=O)Nc1ccc(-c2nc3cc(Cl)ccc3o2)cc1 103%, CCN(CC)c1ncnc2ccc(Br)cc12 97.8%, CC1=CN2C(=N)/C(=C/c3ccc(C)o3)C(=O)N=C2S1 98.1%, Cc1ccc(Nc2nc(N)[nH]c(=O)c2N=O)cc1 101%, CC(=O)Nn1cnc2c(c1=O)C1(CCCC1)Cc1ccccc1-2 99.1%, Cc1ccc2c(Cl)cc(Cl)c(OCC(=O)O)c2n1 109%, COc1cccc(N/C=C/C(=O)c2ccc(Cl)cc2)c1 93.8%, Cc1nc(Nc2ccc(Cl)cc2)c(C#N)c(=O)[nH]1 101%, O=C(O)c1ccc2cccc(O)c2n1 103%, FC(F)Oc1cccc2cccnc12 96.4%, COc1ccc(OC)c2c(=O)cc(C(=O)O)[nH]c12 102%, CS(=O)(=O)Oc1ccc(Br)c2cccnc12 96.4%, Cc1ccc(Nc2cc(=O)[nH]c(=O)[nH]2)cc1C 95.8%
